The values that follow come from PubChem BioAssay (NCI).

Assay [1] is described as follows: NCI Yeast Anticancer Drug Screen. Data for the rad50 strain (AID 155).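 Further: 0% = growth of vehicle-only cultures of the same strain.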 The following applies: S. cerevisiae rad50 strain growth inhibition; at 50.0 µM; active compounds read high. The essentials:
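Relative growth inhibition (compound vs vehicle) was measured in yeast with a defined repair-gene alteration.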

Assay [2] is described as follows: NCI Yeast Anticancer Drug Screen. Data for the mec2-1 strain (AID 157). The following applies: S. cerevisiae mec2-1 strain, at 50.0 µM, active compounds read high. The essentials: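 Cells of the genetically defined mec2-1 yeast strain are incubated with test compound. Inhibition of growth is calculated against vehicle-treated controls.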
The nature of assay [3]: NCI Yeast Anticancer Drug Screen. Data for the sgs1 mgt1 strain (AID 161).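 Further: 0% = growth of cultures given vehicle only.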 The following applies: S. cerevisiae sgs1 mgt1 strain, at 50.0 µM, active compounds read high. The method, boiled down:
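Mutant yeast exposed to compound; growth scored against vehicle-only wells.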

Assay [4] can be described thus: NCI Yeast Anticancer Drug Screen. Data for the cln2 rad14 strain (AID 165).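 Further: 0% = growth equal to vehicle treated cultures.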 The following applies: S. cerevisiae cln2 rad14 strain, at 50.0 µM, active compounds read high. The essentials:
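The screen exposed genetically defined yeast (cln2 rad14) to test compounds and scored growth inhibition relative to vehicle-treated controls.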

Assay [5] can be described thus: NCI Yeast Anticancer Drug Screen. Data for the bub3 strain (AID 167). The following applies: S. cerevisiae bub3 mutant strain, at 50.0 µM, active compounds read high. The essentials:
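Screening used yeast with an engineered genetic alteration affecting cell cycle control. Compound-exposed cultures were compared with vehicle cultures, and reduced growth was taken as inhibition.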

The nature of assay [6]: NCI Yeast Anticancer Drug Screen. Data for the mlh1 rad18 strain (AID 175). The following applies: S. cerevisiae mlh1 rad18 strain growth inhibition; at 50.0 µM; active compounds read high. The essentials: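 Compound-treated yeast growth, normalised to vehicle controls. Strain bears defined DNA repair mutations.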

The panel holds about 79,000 compounds, 15% with a hit somewhere; the sample as a whole holds those more often. A number with no mark means an inactive call. Active and inactive are the calls of the source. No stated cut-off is given here; in the data, active means growth inhibition above about 70%; inactive means the rest.

On to `C(=C(/C=C/C(=C/c1ccccc1)c1ccccc1)c1ccccc1)\c1ccccc1`, for which the growth inhibition in assay [1] is 33.5%; in assay [2] it was 13.8%; in assay [3], -11.7%; in assay [4], -59%; in assay [5] it was 0.65%; in assay [6], -0.65%.
As for `CCOC(=O)CC1(CC(=O)OCC)OCCO1`, the growth inhibition is -6.2% in assay [1]; 7.1% in assay [2]; -2.05% in assay [3]; -4.15% in assay [4]; -28.8% in assay [5]; -26.2% in assay [6].
Turning to `CC(C)CCCC(C)C1CCC2C3CC=C4CC(OC(=O)c5ccncc5)CCC4(C)C3CCC12C` (centres undefined), the growth inhibition in assay [1] was 3.2%; in assay [2], -12.1%; in assay [3], -10.2%; in assay [4], -28.4%; in assay [5], -0.4%; in assay [6], -23.6%.
On to `Brc1ccc2noc(-c3ccccc3)c2c1`, for which the growth inhibition was 29.4% in assay [1]; 2.25% in assay [2]; 31.6% in assay [3]; -1.6% in assay [4]; 9.95% in assay [5]; 16.9% in assay [6].
With `CC(=O)N1C(OC(C)C)CC(C)N1c1ccccc1` (centres undefined), the growth inhibition in assay [1] is -7.45%; in assay [2] it was -15.8%; in assay [3] it was -38.4%; in assay [4], 3.35%; in assay [5] it was -22.8%; in assay [6], -38.3%.
With `COC(=O)c1cccc(Cl)n1`, the growth inhibition in assay [1] was 4.7%; in assay [2] it was -16.8%; in assay [3] it was -6.95%; in assay [4], 1.05%; in assay [5] it was 10.4%; in assay [6], 7.85%.
As for `CC(C)(C)OC(=O)Cc1c[nH]c2ccccc12`, the growth inhibition was -38.2% in assay [1]; -27.1% in assay [2]; -9.45% in assay [3]; -19.1% in assay [4]; -27.6% in assay [5]; -41.1% in assay [6].
For `O=C1c2ccccc2C(=O)c2c1c([N+](=O)[O-])c1c(c2[N+](=O)[O-])OCO1`, the growth inhibition was 7.15% in assay [1]; 0.15% in assay [2]; 21.8% in assay [3]; -0.15% in assay [4]; 14.1% in assay [5]; 31.2% in assay [6].
For the compound `CN1CCC/C1=N\c1ncn[nH]1`, the growth inhibition in assay [1] was 3.3%; in assay [2], -21.1%; in assay [3], -4.45%; in assay [4], -65.3%; in assay [5], -8.5%; in assay [6] it was -2.85%.
As for `CN1C(=O)C(/C=N/NC(=O)c2cccnc2)C(N)N(C)C1=O` (centres undefined), the growth inhibition in assay [1] is 4.85%; in assay [2], 18.2%; in assay [3], -4.8%; in assay [4] it was -1.45%; in assay [5], -41.9%; in assay [6] it was 31.7%.
As to `O=C(CBr)c1cc(-c2ccc(Cl)cc2)nc2c(-c3ccccc3)cccc12`, the growth inhibition in assay [1] was 14.2%; in assay [2], 1.2%; in assay [3] it was 27.6%; in assay [4], 48.9%; in assay [5], 2.15%; in assay [6], 14.4%.
Consider `O=C(c1ccc(Cl)cc1Cl)N1CCCCC1`, for which the growth inhibition in assay [1] was 1.45%; in assay [2] it was -6.15%; in assay [3], 1.75%; in assay [4], -1.25%; in assay [5], 4.9%; in assay [6], 0.15%.
For the compound `O=C(Cc1c[nH]c2ccccc12)N/N=C/c1ccccc1[N+](=O)[O-]`, the growth inhibition in assay [1] was 18.9%; in assay [2], -4.75%; in assay [3], 10.1%; in assay [4], 1.1%; in assay [5], 14.7%; in assay [6], 17.3%.
Turning to `CC(C)NNC(=O)c1ccc(N)cc1`, the growth inhibition was 16.1% in assay [1]; 6.05% in assay [2]; 4.55% in assay [3]; 6.55% in assay [4]; 4.8% in assay [5]; 6.35% in assay [6].
`Cc1cc(C)cc(OCCC(=O)O)c1`: the growth inhibition in assay [1] was -1.4%; in assay [2], -16.6%; in assay [3] it was -10.4%; in assay [4], 21.7%; in assay [5], 2.95%; in assay [6], 7.1%.
`CCCCCCCCCCCCCCCC(=O)Oc1ccc(/C(CC)=C(/CC)c2ccc(OC(=O)CCCCCCCCCCCCCCC)cc2)cc1`: the growth inhibition in assay [1] is 16.1%; in assay [2], -8.1%; in assay [3], 8.55%; in assay [4], 1.85%; in assay [5] it was 8.65%; in assay [6], 4.25%.
In the case of `NC(=O)SCC(=O)Nc1ccc2cccc3c2c1CC3`, the growth inhibition is 66.2% in assay [1]; 60.3% in assay [2]; 80% (active) in assay [3]; 61.6% in assay [4]; 74.3% (active) in assay [5]; 85.2% (active) in assay [6].
Take `COc1ccc([N+](=O)[O-])c2ncncc12`: the growth inhibition in assay [1] is -14.4%; in assay [2], -12%; in assay [3], 0.8%; in assay [4], 6.6%; in assay [5], -10.9%; in assay [6] it was 20.6%.
Regarding `Nc1ccc(P(=O)(O)c2ccc(N)cc2Br)c(Br)c1`, the growth inhibition in assay [1] was 35.1%; in assay [2], -6.1%; in assay [3], 18.4%; in assay [4], 1.55%; in assay [5] it was -4%; in assay [6] it was -6.8%.
